# Assay outcomes from PubChem BioAssay.
# Hits are enriched below; roughly 15% of the tested compounds scored in any of these assays.
# ELG1 repair inh – qHTS screen for small molecules that inhibit ELG1-dependent DNA repair in human embryonic kidney (HEK293T) cells expressing luciferase-tagged ELG1; AID 504467, 2011; HEK293T ELG1-luciferase reporter, luminescence, 16 h; DNA damage induced by 5-fluorouridine; actives 2.3% (n = 330,000); Potency, µM (titrated, usually from 46.1 µM), without a hit: top-dose activity change, negative = inhibition, actives largely listed as inhibitors; further: nearly all actives have a fitted effect of over 55% in size
#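 5-Fluorouridine DNA damage + compound/DMSO, 2,000 cells/well, 16 h, 37 °C/5% CO2. ONE-Glo, 30 min RT, luminescence. Readout = decrease in reporter signal.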
# ALOX12 inh – Primary qHTS assay for inhibitors of human arachidonate 12S-lipoxygenase (ALOX12): Round 2; purified 12hLO, xylenol orange hydroperoxide absorbance; Polyunsaturated fatty acid lipoxygenase ALOX12 (Homo sapiens), P18054; Potency, µM (series often up to 108 µM), inactives show at the top dose activity change, negative = inhibition, most hits filed as inhibitors; actives 1.1% (n = 580,000)
# Target sequence (P18054 whole entry, looked up): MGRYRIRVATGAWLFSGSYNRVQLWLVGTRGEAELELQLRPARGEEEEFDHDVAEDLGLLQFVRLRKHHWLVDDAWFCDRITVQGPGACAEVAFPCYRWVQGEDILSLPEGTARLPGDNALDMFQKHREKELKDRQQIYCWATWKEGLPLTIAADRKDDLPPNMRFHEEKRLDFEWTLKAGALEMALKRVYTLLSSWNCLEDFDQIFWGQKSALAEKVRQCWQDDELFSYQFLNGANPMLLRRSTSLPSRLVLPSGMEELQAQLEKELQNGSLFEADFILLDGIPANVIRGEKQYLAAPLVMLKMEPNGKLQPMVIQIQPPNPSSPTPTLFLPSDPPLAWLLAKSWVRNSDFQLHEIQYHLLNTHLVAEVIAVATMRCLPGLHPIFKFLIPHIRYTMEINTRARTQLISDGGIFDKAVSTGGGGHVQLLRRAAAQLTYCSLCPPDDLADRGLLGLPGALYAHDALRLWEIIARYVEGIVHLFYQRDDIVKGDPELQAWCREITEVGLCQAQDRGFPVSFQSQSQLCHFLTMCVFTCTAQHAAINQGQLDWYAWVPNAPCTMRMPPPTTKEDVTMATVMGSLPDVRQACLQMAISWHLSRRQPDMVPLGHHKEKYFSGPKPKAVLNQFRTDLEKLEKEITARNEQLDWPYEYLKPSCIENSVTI
#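 Purified human 12hLO (150 nM final) in 25 mM Hepes, 0.01% Triton X-100, pH 7.0 was preincubated 15 min at room temperature with compound. Then 40 uM arachidonic acid was added, 30 min. Hydroperoxide was read by Fe-XO absorbance ratio 573/405 nm.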
# TDP1 cell CPT – qHTS for Inhibitors of human tyrosyl-DNA phosphodiesterase 1 (TDP1): qHTS in cells in presence of CPT; actives 12% (n = 420,000); chicken DT40 Tdp1-/-;hTDP1 cells + 20 nM CPT, ATP luminescence, 48 h; AID 686979, 2013; Potency, µM (series often up to 46.2 µM), without a hit: at the top dose activity change, negative = growth inhibition, actives largely listed as inhibitors; further: nearly all actives have a fitted effect of over 55% in size
#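 Chicken DT40 Tdp1-/- cells complemented with human TDP1, 400 cells/well, exposed to compounds plus 20 nM camptothecin for at least 48 h at 37 C; viability read as ATP content by CellTiter-Glo luminescence.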
# RORgamma inh – qHTS for inhibitors of ROR gamma transcriptional activity; Nuclear receptor ROR-gamma (Mus musculus), P51450; Drosophila S2 Gal4-RORgamma UAS-luciferase reporter, 20 h; Potency, µM (highest dose often 53.6 µM), for the others: at the top dose activity change, negative = inhibition, actives largely listed as inhibitors; actives 5.4% (n = 310,000); AID 2551, 2010; further: nearly all actives have a fitted effect of over 60% in size
#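 Stably transfected Drosophila Schneider cells are the test system, with ROR gamma fused to Gal4 and luciferase under UAS control; luminescence is read after 20 hr of 700 uM copper sulfate induction at ambient temperature.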
# Gal4-VP16 FLuc – VP16 counterscreen qHTS for inhibitors of ROR gamma transcriptional activity; Drosophila S2 Gal4-VP16 UAS-luciferase, luminescence, 20 h; AID 2546, 2010; actives 3.5% (n = 310,000); Potency, µM (titrated, usually from 53.6 µM), inactives show top-dose activity, negative = inhibition, usual class: inhibitors;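 further: Gal4-VP16 expression switched on by copper sulfate through the metallothionein promoter; nearly all actives have a fitted effect of over 50% in size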
# DT40 TDP1 no CPT – qHTS for Inhibitors of human tyrosyl-DNA phosphodiesterase 1 (TDP1): qHTS in cells in absence of CPT; DT40 Tdp1-/- hTDP1 cells, no CPT, ATP luminescence, 48 h; Potency, µM (series often up to 46.2 µM), inactives show top-dose activity change, negative = growth inhibition, hits mostly inhibitors; actives 15% (n = 420,000); further: nearly all actives have a fitted effect of over 55% in size
#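 Chicken DT40 Tdp1-/- cells stably complemented with human TDP1 were seeded at 400 cells/well with DMSO in place of 20 nM camptothecin. After compound pinning, cells grew at least 48 hr at 37 °C; viability read by CellTiter-Glo luminescence.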
# An asterisk follows results filed as active; ? = inconclusive; . = no result shown; [ ] = remark or other dose. The call rests on the fitted dose curve; in most records, active means well fitted curve in the direction sought with a large enough effect; inconclusive means small, poorly fitted or top-dose-only effect, or another doubt; inactive means no such curve, though single readings can be large; an effect the other way counts as inactive or inconclusive. On the % scale 0 is the no-effect control and ±100 the full control effect; potency means the concentration at half of the fitted maximal effect.
SMILES,ELG1 repair inh,ALOX12 inh,TDP1 cell CPT,RORgamma inh,Gal4-VP16 FLuc,DT40 TDP1 no CPT
CCCCNCc1ccc(-c2ccccc2F)o1,.,3%,.,.,.,.
COC(=O)c1ccccc1NC(=O)C1CC(c2ccccc2O)=NO1 (centres undefined),?,3%,-18%,13µM*,?,0%
CNC(=O)COc1ccc(NC(=O)CCn2nc(-c3ccc(C)cc3)c3ccccc3c2=O)cc1,.,-22%,?,.,.,21µM*
CCOc1cc(/C=N/NC(=O)c2ccccc2-n2cccc2)ccc1O,?,-6%,?,.,.,?
CCOC(=O)c1sc(NC(=O)CSc2nc3ccccc3o2)c(C(=O)OCC)c1C,-8%,26%,?,3.2µM*,2µM*,?
Cc1ccc(OCC(=O)c2c[nH]c3ccccc23)c([N+](=O)[O-])n1,?,3%,-26%,11%,22%,4%
CCOC(=O)c1ccc(NC(=O)N2Cc3[nH]cnc3C[C@H]2c2nc(C(C)C)no2)cc1,.,43%[176 µM],.,.,.,.
CSc1ccc(OC2(C)CCN(Cc3ccc(-c4ccccn4)cc3)C2)cc1 (centres undefined),.,-9%,?,.,.,?
CN(C)c1ccc(CNC(=O)Cn2c(-c3cccs3)cc3cc(Cl)ccc32)cc1,.,-15%,?,.,.,?
CCNC(=O)N1CCN(CCCC(c2ccc(F)cc2)c2ccc(F)cc2)CC1,-6%,35µM*,21µM*,22%,8%,18µM*
Cc1ccc(S(=O)(=O)Cc2sc3ccccc3[n+]2C)cc1,-14%,?,-25%,16%,-24%,?
Cc1ccc(-c2nnn3c2nc(NCCc2ccc(S(N)(=O)=O)cc2)c2ccccc23)cc1,?,-9%,-19%,24%,?,?
CCc1cccc(C)c1NC(=O)CN1CCCN(Cc2ccc(C)cc2)S1(=O)=O,.,-2%,16µM*,.,.,10µM*
CCCN1CCN(CCCNC(=O)c2ccc3c(Cl)c4c(nc3c2)CCCC4)CC1,8%,12%,21µM*,-13%,-12%,8.2µM*
O=C(Nc1nc2ccccc2[nH]1)c1cc(F)cc(F)c1,?,16%,-23%,-24%,?,?
Cc1cc(/C=N/NC(N)=S)c(C)n1-c1cccc(Cl)c1,-15%,40µM*,13µM*,2.8µM*,10µM*,16µM*
Cc1ccc(NC(=O)CN(c2cc(C(F)(F)F)ccc2Cl)S(C)(=O)=O)cc1C,.,4%,.,.,.,.
C[C@H]1CN=C(Nc2ccccc2)N1CCCC1CCCCC1,1%,16%,?,-5%,0%,?
COc1ccc2c(c1)[nH]c1c(=O)n(/N=C/c3ccc(OC)c(COc4ccccn4)c3)cnc12,-9%,3%,-18%,?,-8%,?
Cc1oc2cc(O)ccc2c(=O)c1Oc1ccccc1,?,0%,6.5µM*,9%,-10%,5.8µM*
O=C(N/N=C/c1ccoc1)c1ccc([N+](=O)[O-])cc1,-2%,0%,-13%,?,?,14%
CCn1cc(C(=O)N2CCCC(C(=O)Nc3cccc(-c4cc5ccccc5[nH]4)c3)C2)cn1 (centres undefined),.,23%,.,.,.,.
CCn1c(SCc2cccnc2)nnc1-c1c[nH]c2ccccc12,-21%,4%[57.4 µM],15µM*,40%,3%,?
Cc1noc(C)c1COC(=O)/C=C/c1ccc(Cl)cc1,8%,-5%,?,35%,2%,16µM*
COc1ccc2[nH]cc(CCNc3ccnc(-c4cccc(C#N)c4)n3)c2c1,.,-22%,?,?,1%,?
SMILES,ELG1 repair inh,ALOX12 inh,TDP1 cell CPT,RORgamma inh,Gal4-VP16 FLuc,DT40 TDP1 no CPT
Cc1cccc(/C=C/C(=O)c2ccc(NC3=NCCCS3)cc2)c1,14%,-17%,13µM*,0%[10 µM],11%,7.3µM*
O=C(c1ccc(-c2ccccc2)cc1)N1CCN(c2nc3ccccc3o2)CC1,14%,23%,-23%,0%,-8%,?
CC(C)Cn1c(N)c(C(=O)COC(=O)c2ccccc2Cl)c(=O)n(C)c1=O,?,119%,?,?,-12%,?
COc1ccc(CNC(=O)c2cc3c(=O)[nH]c4ccccc4c3n2C)cc1,?,-3%,?,-3%,12%,-6%
CCOC(=O)c1cc(S(=O)(=O)N2CCN(c3ccc(C(C)=O)cc3)CC2)[nH]n1,.,?,18µM*,.,.,16µM*
CC/C(=N\NC(=O)c1ccoc1C)c1ccc(C)o1,?,-10%,2%,5µM*,10%,-16%
CC(=O)Nc1cccc(NC(=O)c2cc(-c3ccccn3)nc3ccc(Cl)cc23)c1,-2%,-21%,3%,?,?,3%
CCOC(=O)c1cnc(SCc2nc(-c3cccc(Cl)c3)oc2C)nc1N,.,-7%,.,.,.,.
CCCCn1nnnc1C(c1ccccc1)N1CCN(CCN2CCOCC2)CC1 (centres undefined),.,?,2%,.,.,-14%
O=c1[nH]c(SCc2nc3ccccc3c(=O)n2-c2ccccc2C(F)(F)F)nc2ccccc12,18µM*,-16%,16µM*,-3%,8%,?
CCCCCOc1ccc(CSC(=N)N)cc1[N+](=O)[O-],?,?,15µM*,?,-21%,16µM*
Cc1ccc(C(=O)N2CCCCC2C(=O)Nc2cccc(-c3nnc(C)s3)c2)cn1 (centres undefined),.,25%,.,.,.,.
O=C(N/N=C/c1ccc([N+](=O)[O-])cc1)c1ccc(COc2ccccc2-c2ccccc2)cc1,-6%,2%,?,8%,-7%,13µM*
Cc1ccc(NC(=S)N(CCN2CCCCC2)Cc2ccco2)cc1,7%,-18%,?,?,-21%,16µM*
N#Cc1nc(-c2cccs2)oc1N1CCN(C(=O)c2cccc(Cl)c2)CC1,.,54%,.,.,.,.
COc1ccc(C(=O)N2CCc3ccc(C(=O)NCc4cccc(F)c4)cc32)cc1,.,47%,.,.,.,.
CS(=O)(=O)c1ccc(-c2cnc([C@@H]3COCCN3C3CCNCC3)[nH]2)cc1,.,19%[176 µM],.,.,.,.
